Experimental findings from PubChem BioAssay (NCI) are described below.

About 83,000 compounds went through this panel and 20% of them were active in at least one assay; those are over-represented in the sample as a whole.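 Compound tested at a single concentration for 48 hours in 96-well plates; a percent growth value below 10 was scored as active.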 A number with no mark means an inactive call. The source made the active and inactive calls.

In this assay the test system is TK-10 renal. Briefly: NCI-60 one-dose screen, 48 h (100 = growth as untreated, 0 = no growth, -100 = all killed). Particulars: 10 µM unless noted. Here is the method:
Growth inhibition of the TK-10 human tumor cell line is measured as a screen for anti-cancer activity. Cells are grown in 96 well plates and exposed to the test compound for 48 hours. Compounds are tested at a single concentration, which is 10^-5 M for most compounds. The reported endpoint is percent growth (GI% or GIPRCNT), where numbers from 0 - 100% represent growth inhibition, and numbers from -100% - 0 represent cell death. For example, a value of 40 represents 60% growth inhibition. A value of 0 means no net growth occurred over the course of the experiment. A value of -40 indicates 40% of cells at the beginning of the experiment died by the end of the experiment. A value of -100 means all cells are dead at the end of the experiment.
NCI-60 Human Tumor Cell Lines Screen was performed using the standard one-dose NCI protocol, which is described in more detail at https://dtp.cancer.gov/discovery_development/nci-60/default.htm.
Compounds with GIPRCNT values below 10 were considered active. Activity score was based on GIPRCNT using the following formula: […]
Score is 0 for GIPRCNT values of 100 or above, 50 for GIPRCNT values of 0, and 100 for GIPRCNT values of -100.
Turning to `Nc1ncnc2c1C(c1ccc(Br)cc1)c1sc3c(F)cccc3c1O2` (stereo not given), the growth is 119%. Next, `CS(=O)(=O)Nc1cncc(-c2ccc3ncnc(Nc4cncc(Cl)c4)c3c2)c1`: 65.2%. Regarding `O=C(/C=C/c1cn(-c2ccccc2)nc1-c1ccc(Cl)cc1)c1ccc(F)cc1`, the growth is 107%.

Regarding `O=C(/C=C/c1cccc(Cl)c1)c1ccc(Nc2nc(Nc3ccc(F)cc3)nc(Nc3ccc(Cl)cc3)n2)cc1`, the growth is 127%.

Regarding `COc1ccc(-c2cc(-c3cccnc3)nc3sc4c(=O)[nH]c(-c5ccc(Cl)cc5)nc4c23)cc1OC`, the growth is 104%.

For the compound `COc1cc2ncnc(Nc3ccc(F)c(Cl)c3)c2cc1OCC(=O)N1CCN(c2ccccc2)CC1`, the growth is 42.4%.

Turning to `COc1ccc(-c2noc(C(=O)O)c2-c2cc(OC)c(OC)c(OC)c2)cc1`, the growth is 46.4%. `COC(CC(F)F)c1cn(S(=O)(=O)c2ccc(C)cc2)c2ccccc12` (stereo not given): the growth is 59.3%.

Regarding `O=C1c2c(c3c4ccccc4[nH]c3c3ccc4ccccc4c23)C(=O)N1CCN1CCOCC1`, the growth is 71.2%. Next, `CSc1nc2ccccc2cc1/C=[N+](\[O-])c1ccccc1`: 98%; `CNc1nnc2n(-c3ccccc3)c(=O)c3cnn(-c4ccccc4)c3n12`: 79.9%. For the compound `CCCCNC(=O)Oc1ccc(/C(=C(/C)Cc2ccc(OC)cc2)c2ccc(OCCN3CCCC3)cc2)cc1`, the growth is 81.2%. On to `Cn1cc(-c2csc(-c3c[nH]c4ccc(Br)cc34)n2)c2ccnc(Cl)c21`, for which the growth was 56.3%. As for `CC(C)COc1nc2c(c(=O)n(C)c(=O)n2C)n1C`, the growth is 105%. In the case of `Cc1c(-c2ccc(O)cc2)n(Cc2ccc(OCCN3CCCCCC3)cc2)c2ccc(O)cc12` it was 78%. For the compound `COc1ccc(/C=C/C(=O)c2cc3c(N)c(C(=O)Nc4cccc5ccccc45)sc3nc2C)cc1`, the growth was 94.2%. Next, `C=C(C)[C@@H]1CC[C@]2(CO)CC[C@]3(C)[C@H](CC[C@@H]4[C@@]5(C)CC[C@H](NCO)C(C)(C)[C@@H]5CC[C@]43C)[C@@H]12`: -64.8% (active); `O=C1NC2(Nc3ccccc31)C(=O)Nc1c(Cl)cc(Cl)cc12` (stereo not given): 206%; `CCCc1c(OC(=O)c2ccccc2)nc2[nH]c(=O)sc2c1C`: 96.1%. Next, `CC/C=C\C[C@H](O)C/C=C1/C(=O)C=C[C@@H]1C/C=C\CCCC(=O)N(C)C`: -6.21% (active). Next, `COc1cc2c(c(OC)c1OC)CCC(c1cccc(C(=O)Nc3ccc(C#N)cc3)c1)O2` (stereo not given): 57.6%.

In the case of `COc1ccc(-c2cc(-c3cc(OC)c(OC)c(OC)c3)c(C#N)c(=O)n2CCCCC(=O)NO)cc1`, the growth was 68.1%. Consider `Cn1c(I)c(C#CCO[Si](C)(C)C(C)(C)C)c(=O)[nH]c1=O`, for which the growth is 92.7%. In the case of `O=C(/C=C/c1ccccc1)Nc1ncc(Cc2ccccc2Cl)s1` it was 44.6%; in that of `CC(=O)Oc1ccc(/C(=C(\C)c2ccc(Cl)cc2)c2ccc(OCCN3CCCCC3)cc2)cc1`, 68.4%. Consider `c1ccc([P+](c2ccccc2)(c2ccccc2)c2ccc3c4ccc([P+](c5ccccc5)(c5ccccc5)c5ccccc5)c5cccc(c6cccc2c63)c54)cc1`, for which the growth was 52.2%.

On to `CC(=O)n1nc(C(=O)OC(C)(C)c2ccccc2)c2ccccc21`, for which the growth was 101%.

For the compound `O=C(NCCCl)Nc1ncccc1OCc1ccccc1`, the growth is 88.9%. On to `CC(=O)c1c(C)nc2ccccc2c1/C=C/c1ccc(F)cc1`, for which the growth was 91.8%.

As for `N#C/C(=C\c1c(-c2ccccc2)[nH]c2ccccc12)C(N)=O`, the growth is 124%.

Take `NC(=O)c1cc(I)ccc1NC(=O)/C=C/c1ccccc1`: the growth was 60.8%. Turning to `O=C(N(c1ccccc1)c1ccccc1)n1cc(I)c2nc(Cl)nc(Cl)c21`, the growth was 86.8%. In the case of `O=C1/C=C/[C@@H](O)[C@@H]2C[C@@H](O)C[C@H]2/C=C/CCC[C@H](CCc2ccccc2)O1` it was -26% (active); in that of `O=CN1N=C(c2cccc(Nc3ccnc4cc(Cl)ccc34)c2)CC1c1ccccc1` (stereo not given), 32.2%; in that of `O=C(Nc1cccc(-c2ccc(N3CCOCC3)nn2)c1)Nc1cccc(C(F)(F)F)c1`, 70.6%. In the case of `O=C(Nc1ccccc1O)c1ccc(CNC(=O)c2sccc2Nc2ccnc(C(F)(F)F)c2)cc1` it was 4.53% (active); in that of `O=C(Nc1ccc(Oc2cccc(Cl)c2)c(Cl)c1)c1cnccn1`, 56.4%; in that of `C=CC[Se]C(=O)Cc1c(C)n(C(=O)c2ccc(Cl)cc2)c2ccc(OC)cc12`, -33.5% (active). On to `COc1ccc(OC)c(/C=N/Nc2ncnc3c2c(C)nn3C)c1`, for which the growth was 105%. As to `COC(=O)c1c(C)nc(C)c2c1C(=O)C(Br)=C(NCc1ccccc1)C2=O`, the growth is 86.6%.
